Assay results from PubChem BioAssay (NCATS).
Results filed as inconclusive are left out. Active and inactive are the calls of the source. The call rests on the fitted dose curve; in most records, active means well fitted activation curve with a large enough effect; inconclusive means small, poorly fitted or top-dose-only effect, or effect the other way; inactive means flat fitted curve, though single readings scatter.

Assay: qHTS Assay for Identification of Small Molecule Agonists for Thrombopoietin (TPO) Signaling Pathway (AID 917)
Details: TPO signaling pathway reporter cells, agonist qHTS, stimulated with TPO at its EC50; series mostly up to 38.5 µM
Experimental: NIH Molecular Libraries Screening Centers Network [MLSCN]
NIH Chemical Genomics Center [NCGC]
The thrombopoietin (TPO) signaling pathway was assayed in murine Ba/F3 cells stably transfected with the human TPO receptor and a luciferase reporter gene controlled by the Glycoprotein IIb promoter (provided by Axxam). BaF3 cells are an IL-3-dependent pro B cell line that upon TPO stimulation, undergo cell division and induce the megakaryocyte marker, Glycoprotein IIb. The assay was screened at the EC50 of TPO (26 pM) to identify activators of the pathway.
NCGC Assay Protocol Summary:
Cells were maintained at 37 C and 5% CO2in RPMI with 10% fetal bovine serum, 0.5 ng/mL murine IL-3, 100U/ml penicillin and 100 ug/ml streptomycin. Prior to plating, cells were incubated overnight in medium without IL-3. Cells were plated at 250 cells/5uL/well into white solid 1536-well plates, 23 nL of compounds were delivered by a pin tool, and 1 uL of TPO (26 pM final concentration in IL-3 deficient medium) was added. Following 24 hrs of incubation at 37 C and 5% CO2, 4 uL of Steadylite detector mix (PerkinElmer) was added, the plates incubated at room temperature for 10 min and luminescence was measured for 10 s and 2X binning by a ViewLux detector (Perkin Elmer).

outcome, inactive:
O=C(O)/C=C\[C@H](O)c1ccc(Cl)cc1
COc1ccc(CCN(C)CCC[C@@](C#N)(c2cc(OC)c(OC)c(OC)c2)C(C)C)cc1OC
NC(=O)c1ncn([C@@H]2O[C@@H](CO)[C@@H](O)[C@H]2O)c1O
C[C@@H]1C[C@@H]2[C@H]3CCC4=CC(=O)C=C[C@]4(C)[C@]3(Cl)[C@@H](O)C[C@@]2(C)[C@@]1(O)C(=O)CO
C[C@H](Oc1ccc(Oc2cnc3ccc(Cl)cc3n2)cc1)C(=O)O
Nc1ncnc2c1nc(Sc1ccc(Cl)cc1)n2[C@@H]1O[C@H]2COP(=O)(O)O[C@@H]2[C@H]1O
C[C@@H](CN1CCC(Cc2ccccc2)CC1)[C@H](O)c1ccc(O)cc1
O=C(O)CC[C@@H](NC(=O)c1ccccc1C(=O)O)C(=O)O
Cc1ccc(C(=O)O[C@@H](C(=O)O)[C@@H](OC(=O)c2ccc(C)cc2)C(=O)O)cc1 (tested in a mixture with another compound)
C[C@@H](C(=O)O)c1ccc(C[C@@H]2CCCC2=O)cc1
CC(=O)[C@@H]1CC[C@@H]2[C@@H]3CC=C4C[C@H](OS(=O)(=O)O)CC[C@@]4(C)[C@H]3CC[C@]21C
C[C@H]1CN(S(=O)(=O)c2cccc3cnccc23)CCN1
COc1cc2c(cc1OC)[C@H](c1ccccc1)CN(C)CC2
Nc1c2c(nc3ccccc13)CCC[C@H]2O
OC[C@@H]1NC[C@@H](O)[C@@H](O)[C@H]1O
CSc1nc(N)c2ncn([C@@H]3O[C@@H](COP(=O)(O)OP(=O)(O)O)[C@@H](O)[C@H]3O)c2n1
COc1cc([C@H](O)C(=O)O)ccc1O
C[C@@]12C=CC(=O)C=C1CC[C@@H]1C2=CC[C@]2(C)[C@@H]1CC[C@H]2C(=O)CN1CCN(c2cc(N3CCCC3)nc(N3CCCC3)n2)CC1
O=C(O)CCCC[C@H]1CCSS1
C[C@@H](COc1ccc(/C=C\c2ccccc2)cc1)[N+](C)(C)C
NC(N)=N[C@H](CCC(=O)O)C(=O)O
CCCCCCCCCCCCCCCC(=O)NC[C@@H](COP(=O)([O-])OCC[N+](C)(C)C)OCC
OC[C@@H]1O[C@H](O)[C@@H](Cl)[C@H](O)[C@@H]1O
O[C@H](CN1CCN(c2cccc(Cl)c2)CC1)C(c1ccccc1)c1ccccc1
CNC(=O)[C@@H]1O[C@@H](n2cnc3c(N)ncnc32)[C@@H](O)[C@H]1O
CC[C@H]1C(=O)OC[C@H]1Cc1cncn1C
Cc1ccccc1CNc1ncnc2c1ncn2[C@@H]1O[C@@H](CO)[C@H](O)[C@@H]1O
O=c1ccn([C@@H]2O[C@@H](COP(=O)(O)OP(=O)(O)O)[C@H](O)[C@@H]2O)c(=O)[nH]1
COC(=O)[C@H]1[C@H]2C[C@H]3c4[nH]c5ccccc5c4CCN3C[C@@H]2CC[C@@H]1O
COc1cc([C@@H](O)CO)ccc1OS(=O)(=O)O
[N-]=[N+]=Nc1ccc(C(=O)CSC[C@@H](NC(=O)CC[C@@H](N)C(=O)O)C(=O)NCC(=O)O)cc1
Cc1cn([C@H]2C[C@H](N=[N+]=[N-])[C@H](CO)O2)c(=O)[nH]c1=O
C=C(C)[C@@H]1CC=C(C(=O)O)CC1
N[C@H](CCCC(=O)O)C(=O)O
CC1(C)CCC(NC(=O)[C@H](N)CCC(=O)O)CC1
COC(=O)[C@](C)(N)Cc1ccc(O)cc1
CNc1ncnc2c1ncn2[C@H]1C[C@@H](OP(=O)(O)O)[C@H](COP(=O)(O)O)O1
C[C@H](O)[C@H](O)[C@@H]1CNc2nc(N)[nH]c(=O)c2N1
O=C(O)CCC(=O)N1CCC[C@H]1C(=O)O
C=C/C(C)=C/[C@]1(C)SC(=O)C(C)=C1O
